Out of some 340,000 compounds screened, about 6,900 (2%) were called active. No stated cut-off is given here; in the data, active means inhibition above about 30%; inactive means below that, where a call was filed. The entries come from a sample that favours actives as a whole.

The target in the assay is D(2) dopamine receptor (Homo sapiens) (UniProt P14416). The assay is described as follows: HTS Assay for Allosteric Antagonists of the Human D2 Dopamine Receptor: Primary Screen for Antagonists. Further: 0% is about no effect. To be noted: HEK293 TREx D2 cells, calcium flux, dopamine EC80; at 10 µM; hits give high values. The essentials: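 Dopamine at EC80 is the agonist stimulus; test compounds precede it by 180 s. Calcium flux read kinetically in a force-coupled, inducible HEK293 T-REx D2 cell line.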
Chain of D(2) dopamine receptor (Homo sapiens) (P14416 whole entry, looked up): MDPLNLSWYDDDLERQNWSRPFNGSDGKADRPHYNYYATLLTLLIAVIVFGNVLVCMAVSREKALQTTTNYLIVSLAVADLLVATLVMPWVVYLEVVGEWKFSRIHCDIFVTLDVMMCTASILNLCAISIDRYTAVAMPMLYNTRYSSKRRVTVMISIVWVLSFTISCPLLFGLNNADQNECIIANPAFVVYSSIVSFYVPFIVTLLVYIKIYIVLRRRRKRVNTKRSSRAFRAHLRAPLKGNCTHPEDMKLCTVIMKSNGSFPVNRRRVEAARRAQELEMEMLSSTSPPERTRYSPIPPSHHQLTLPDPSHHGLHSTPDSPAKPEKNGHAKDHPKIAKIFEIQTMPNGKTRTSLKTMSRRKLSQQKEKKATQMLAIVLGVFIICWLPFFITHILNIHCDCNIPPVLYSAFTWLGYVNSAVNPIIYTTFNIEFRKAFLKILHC
The inhibition is the drop in the measured response relative to a control, in per cent. In the case of `CCN(CC(=O)Nc1cc(Cl)ccc1C)C(=O)CSCc1ccc(C)cc1`, the inhibition is -3.18% (inactive).
As for `N#CCCCn1c(O)c(N=NC(=O)C(O)c2ccccc2)c2ccccc21` (stereo not drawn), the inhibition is 38.5% (active).
Regarding `CCC1(CC)NC(=O)N(CC(=O)OCC(=O)c2cc(C)c(C)cc2C)C1=O`, the inhibition was -22.9% (inactive).
On to `O=C(CN1CCN(C2CCS(=O)(=O)C2)CC1)N1N=C(c2ccc(Cl)cc2)CC1c1ccco1` (stereo not drawn), for which the inhibition is -10.4% (inactive).
Consider `CC[C@H](C)C(=O)N[C@H]1CCCN1C(=O)/C=C/c1ccccc1`, for which the inhibition was 3.07% (inactive).
Consider `CCC(C)(C)NC(=O)CN(C(=O)C(=O)Nc1ccc2c(c1)OCCO2)C(C)(C)CC`, for which the inhibition is -4.87% (inactive).
Take `O=C(CN1CCN(c2ccc(F)cc2)CC1)Nc1ccccc1`: the inhibition is -19.8% (inactive).
Turning to `O=C(O)COc1nsnc1N1CCOCC1`, the inhibition is -6.01% (inactive).
In the case of `O=C(COC(=O)c1cc(=O)[nH]c2ccccc12)NCc1cccc(Cl)c1`, the inhibition is -19.7% (inactive).
In the case of `O=C(NCc1ccccc1CN1CCCC1)C1CCN(S(=O)(=O)c2ccc(Cl)cc2)CC1` it was 9.19% (inactive).
As for `O=C(OCC(=O)N1CCc2ccccc21)C1CCCN1S(=O)(=O)c1ccc(Cl)cc1` (stereo not drawn), the figure is -11.4% (inactive).
Consider `Cc1ccc(NC(=O)C(C)Sc2nnc(C3CC3)n2C2CC2)cc1S(=O)(=O)N1CCOCC1` (stereo not drawn), for which the inhibition is 10% (inactive).
In the case of `Cc1cc(C(=O)N/N=C/c2ccccc2[N+](=O)[O-])c(C)o1`, the inhibition was 2.69% (inactive).
In the case of `Cc1ccc(NC(=O)CC2S/C(=N/N=C3\CCCc4ccccc43)NC2=O)cc1` (stereo not drawn) it was -3.76% (inactive).
Take `Cc1cccc(OCC(O)CN2CCN(CCN3C(=O)c4cccc5cccc(c45)C3=O)CC2)c1C` (stereo not drawn): the inhibition is -17.4% (inactive).
With `COc1ccc(-c2sc3ccc(OC)cc3c2C#Cc2ccccn2)cc1`, the inhibition was -2.01% (inactive).
In the case of `O=C(NC(=O)c1ccccc1)NC(=O)c1ccccc1` it was 27% (inactive); in that of `CN(C)C(CNC(=O)c1cccc(S(=O)(=O)Nc2ccc(Br)cc2)c1)c1ccco1` (stereo not drawn), 22.1% (inactive).
In the case of `CCOc1ccc(CC(=O)NCCS(=O)(=O)N2CCN(c3ccccc3)CC2)cc1` it was -11.3% (inactive).
On to `CCN1CCN(C(=O)Cn2nc(C)n3c(cc4c(OC)cccc43)c2=O)CC1`, for which the inhibition is 35.3% (active).
As for `CCCCN(CCCC)CC(O)Cn1c2ccccc2c(=O)c2ccccc21` (stereo not drawn), the figure is 0.545% (inactive).
`O=C(c1ccco1)N1CCN(Cc2cccc(C(F)(F)F)c2)CC1`: the inhibition is 77.1% (active).
`CC(=O)Nc1ccc(S(=O)(=O)Oc2ccc(/C=N/N=C3/NC(=O)C(CC(=O)O)S3)cc2)cc1` (stereo not drawn): the inhibition is 35.4% (active).
In the case of `Cc1noc(C)c1S(=O)(=O)N(CC(=O)NCc1ccc(Cl)cc1)c1ccc2c(c1)OCO2` it was 1.26% (inactive); in that of `Cc1ccc(Cl)cc1NC(=O)COC(=O)C1CCCCC1`, -6.03% (inactive).
In the case of `O=C(COC(=O)CNC(=O)c1ccco1)Nc1ccc(F)cc1` it was -3.88% (inactive).
In the case of `N#CCC(=O)Nc1ccc(C(=O)OCC(=O)Nc2sc3c(c2C#N)CCCC3)cc1` it was -5.79% (inactive).
Turning to `COc1ccc(CNC(=O)COC(=O)c2c(C)nn(-c3ccccc3)c2C)cc1OC`, the inhibition was 5.14% (inactive).
As for `O=C(Nc1cc(S(=O)(=O)N2CCOCC2)ccc1OCC(F)(F)F)c1ccc(N2CCCC2=O)cc1`, the figure is -14.2% (inactive); as for `CC1(C)O[C@@H]2[C@H](O1)[C@@H](CO)O[C@H]2n1c(N2CCCCC2)nc2c(N)ncnc21`, 15.7% (inactive); as for `Cc1cccc(NC(=O)C2CCCN(C(=O)NCc3ccccc3)C2)c1C` (stereo not drawn), -14.3% (inactive).
Take `NS(=O)(=O)c1ccc(NC(=O)COC(=O)c2cc3ccccc3oc2=O)cc1`: the inhibition is -18.7% (inactive).
In the case of `Cc1ccc2nnn(Cc3cccc(C(C)(C)C)c3O)c2c1`, the inhibition is 6.04% (inactive).
In the case of `C=C1CCC(N(O)c2cc(C)on2)C(=C)CCC2C1CC2(C)C` (stereo not drawn) it was -0.609% (inactive).
Take `N#CC1(NC(=O)COC(=O)Cc2n[nH]c(=O)c3ccccc23)CCCCC1`: the inhibition was -5.98% (inactive).
As for `COc1cccc(OCC(O)CN2CCN(CCO)CC2)c1` (stereo not drawn), the inhibition was -3.18% (inactive).
In the case of `COc1ccc(F)cc1C(=O)COC(=O)c1n[nH]c(=O)c2ccccc12`, the inhibition was -10.9% (inactive).
In the case of `C/C(=N/NC(=O)CC(=O)N/N=C(\C)c1ccc([N+](=O)[O-])cc1)c1ccc([N+](=O)[O-])cc1` it was -6.92% (inactive); in that of `COc1ccccc1N1CCN(C(=O)c2ccc(Cl)c(S(=O)(=O)N3CCCC3)c2)CC1`, -0.604% (inactive); in that of `O=C1/C(=C/c2ccc(F)cc2)SC(=S)N1CCCC(=O)N1CCCCC1CCO` (stereo not drawn), 31.6% (active).
In the case of `COc1ccccc1NC(=O)CSc1nnc(C)n1CC1CCCO1` (stereo not drawn), the inhibition is -14.5% (inactive).
In the case of `CN(C)S(=O)(=O)c1cccc(NC(=S)NCc2ccc3c(c2)OCO3)c1` it was 51.6% (active); in that of `Cc1ccsc1C(=O)NC1CCCCC1C` (stereo not drawn), -11.1% (inactive); in that of `CN(CC(=O)Nc1ccc(F)c(F)c1F)C(=O)C1CC(=O)N(C2CCCC2)C1` (stereo not drawn), -11.5% (inactive).
`COc1ccc(NC(=O)c2cn(-c3ccccc3)nc2SC)cc1`: the inhibition is 60.7% (active).
In the case of `O=C(CN1CCCCCC1)Nc1ccc(S(=O)(=O)N2CCCCC2)cc1` it was -6.5% (inactive).
As for `COc1ccc(OC)c(Nc2nc(-c3ccc(O)c(O)c3)cs2)c1`, the inhibition was -3.66% (inactive).
As for `CN(CCC(=O)Nc1cc(S(=O)(=O)N(C)C)ccc1Cl)CC(=O)Nc1ccc(F)cc1`, the inhibition is 50.6% (active).
`CN(CC(=O)NC1CCCCC1)S(=O)(=O)c1ccc(Br)s1`: the inhibition is 3.02% (inactive).
In the case of `CC1CN(CCCOc2ccccc2-c2ccccc2)CC(C)O1` (stereo not drawn) it was 49.7% (active); in that of `COc1ccc(NC(=O)N2CCC(Cc3ccccc3)CC2)cc1`, 3.66% (inactive).
As for `c1nc(COc2nsnc2N2CCOCC2)cs1`, the figure is 36.2% (active); as for `O=C(Nn1cnc2ccccc2c1=O)c1ccc([N+](=O)[O-])cc1Cl`, -1.86% (inactive).
Consider `Cc1ccc(C)c(N2CCN(C(=O)CCCCn3c(=O)[nH]c4ccccc4c3=O)CC2)c1`, for which the inhibition is -2.01% (inactive).
Turning to `CN(C(=O)COC(=O)c1cc(=O)[nH]c2ccccc12)C1CCCCC1`, the inhibition was 6.97% (inactive).
In the case of `CNCC(O)c1ccc(O)c(O)c1` (stereo not drawn) it was 84.7% (active); in that of `O=S(=O)(c1ccccc1)N1CCC(c2ccccc2)CC1`, 0.0462% (inactive); in that of `Cc1cccc(-n2c(Cc3cc(=O)[nH]c(=O)[nH]3)nnc2SC(C)C)c1`, -16% (inactive).
In the case of `COc1ccc(CC2c3cc(OC)c(OC)cc3CC[N+]2(C)CCC(=O)OCCCCCOC(=O)CC[N+]2(C)CCc3cc(OC)c(OC)cc3C2Cc2ccc(OC)c(OC)c2)cc1OC` (stereo not drawn) it was 2.9% (inactive); in that of `Cc1ccccc1OCC(O)CN1CCN(c2ccccn2)CC1` (stereo not drawn), 87.2% (active).
For the compound `CCCSc1ncccc1C(=O)O`, the inhibition is -16.5% (inactive).
In the case of `Cc1n[nH]c(=O)c2c(NC(=O)COC(=O)c3ncc(Cl)c(Cl)c3Cl)oc(C)c12` it was -6.33% (inactive); in that of `CS(=O)(=O)c1ccc2nc(NC(=O)C3C4C=CC(C4)C3C(=O)O)sc2c1` (stereo not drawn), -4.77% (inactive).
As for `Cc1csc(=O)n1CCC(=O)OCC(=O)NNC(=O)c1ccc(Br)cc1`, the inhibition was -9.52% (inactive).
In the case of `CCn1cc(C(=O)N2CCN(Cc3ccc4c(c3)OCO4)CC2)c2cc(OC)c(OC)cc2c1=O` it was 32.8% (active); in that of `CC12CCC(=O)N1C(C(=O)NCCN1C(=O)S/C(=C\c3ccccc3F)C1=O)CS2` (stereo not drawn), -9.13% (inactive); in that of `CC(=O)c1ccc(NC(=O)C2CC(=O)Nc3nc4ccccc4n32)cc1` (stereo not drawn), -1.67% (inactive).
In the case of `CCOc1ccc(CCNC(=O)CN2C(=O)NC3(CCc4ccccc43)C2=O)cc1OCC` (stereo not drawn) it was 1.52% (inactive).
As for `CSc1ccccc1NC(=O)COC(=O)CCCOc1ccc(C)cc1`, the figure is 5.07% (inactive).
As for `CN1CCN(S(=O)(=O)c2cccc(C(=O)Nc3sccc3C#N)c2)CC1`, the inhibition was 0.535% (inactive).
Regarding `CCc1ccc(CN(C)C(C)C(=O)Nc2ccc(S(=O)(=O)N3CCCC3)cc2)cc1` (stereo not drawn), the inhibition was 12.7% (inactive).
As for `COc1ccccc1C(=O)NCCC(=O)NC(C)CCc1ccccc1` (stereo not drawn), the figure is 3.51% (inactive); as for `Cc1cc(C)cc(NC(=O)COC(=O)c2cc(C)oc2C)c1`, -1.43% (inactive).
For `O=C(COC(=O)c1ccc(O)cc1O)NNC(=O)c1cccs1`, the inhibition was 13.6% (inactive).
In the case of `CCOc1ccc(C(=O)CCC(=O)Nc2ccncc2)cc1` it was -7.41% (inactive); in that of `CCOc1c(OC)cc(C2C(C#N)=C(N)Oc3n[nH]c(-c4ccncc4)c32)cc1OC` (stereo not drawn), -9.43% (inactive); in that of `Oc1ccc(CN2CCN(c3ncccn3)CC2)cc1`, 84.3% (active).
On to `CN(CC(=O)NCc1ccc2c(c1)OCO2)CC(=O)Nc1ccc(F)c(F)c1F`, for which the inhibition is -25.8% (inactive).
In the case of `c1ccc2c(c1)OCC(CNc1ncnc3nc[nH]c13)O2` (stereo not drawn) it was -3.03% (inactive); in that of `O=C(Nc1cccc(-c2nnc(-c3ccccc3)o2)c1)C1CCCO1` (stereo not drawn), 63% (active).
Turning to `S=C(NCc1ccco1)NCc1ccccc1Cl`, the inhibition is -9.44% (inactive).
In the case of `CC(=O)N(CC1CCCO1)C1(C(=O)NC2CCCC2)CCCCC1` (stereo not drawn) it was -1.19% (inactive); in that of `Cc1ccc(OCCCCN2CCCCC2)c(Br)c1`, 73.5% (active).
As to `O=C(CCCN1CCc2[nH]c3ccc(F)cc3c2C1)c1ccc(F)cc1`, the inhibition is 92.7% (active).
In the case of `CCN(c1ccccc1)S(=O)(=O)c1ccc(OCC(=O)N2CCCC2)cc1` it was -6.24% (inactive); in that of `CCOC(=O)C1CCN(C(=O)c2ccccc2N(C)S(=O)(=O)c2ccccc2)CC1`, -8.5% (inactive); in that of `Cc1ccccc1C(=O)NC(=S)NC1CC1`, 31.1% (active).
As for `O=C(CCc1c[nH]c2ccccc12)NCCOc1ccccc1`, the figure is 12.3% (inactive); as for `O=C(c1ccc(OC2CCN(C/C=C/c3ccc(F)cc3)CC2)cc1)N1CCCCC1`, 26.2% (inactive); as for `COc1ccc(OC)c(/C=C/C(=O)c2ccc3c(c2)OCO3)c1`, 6.23% (inactive).
In the case of `Brc1ccccc1CN1CCC(Cc2ccccc2)CC1` it was 17.7% (inactive).
`Cn1c(C(=O)NCCCN2CCN(c3cccc(Cl)c3)CC2)cc2c(=O)n(C)c3ccccc3c21`: the inhibition was 95.2% (active).
As for `CC1CCN(C(=O)COC(=O)CCC(=O)c2cccs2)CC1`, the figure is 24% (inactive).

Source of the values: PubChem BioAssay AID485344 (National Center for Advancing Translational Sciences (NCATS), 2010).
